In ChEMBL document CHEMBL1961873, “Compounds: GSK PKIS; Assays: Nanosyn kinase panel” (2012):

Biological target: T1, Tyrosine-protein kinase ITK/TSK (Homo sapiens) (UniProt Q08881);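 also: values are mean percent inhibition of ITK from the GSK PKIS screen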
T1 sequence (whole entry): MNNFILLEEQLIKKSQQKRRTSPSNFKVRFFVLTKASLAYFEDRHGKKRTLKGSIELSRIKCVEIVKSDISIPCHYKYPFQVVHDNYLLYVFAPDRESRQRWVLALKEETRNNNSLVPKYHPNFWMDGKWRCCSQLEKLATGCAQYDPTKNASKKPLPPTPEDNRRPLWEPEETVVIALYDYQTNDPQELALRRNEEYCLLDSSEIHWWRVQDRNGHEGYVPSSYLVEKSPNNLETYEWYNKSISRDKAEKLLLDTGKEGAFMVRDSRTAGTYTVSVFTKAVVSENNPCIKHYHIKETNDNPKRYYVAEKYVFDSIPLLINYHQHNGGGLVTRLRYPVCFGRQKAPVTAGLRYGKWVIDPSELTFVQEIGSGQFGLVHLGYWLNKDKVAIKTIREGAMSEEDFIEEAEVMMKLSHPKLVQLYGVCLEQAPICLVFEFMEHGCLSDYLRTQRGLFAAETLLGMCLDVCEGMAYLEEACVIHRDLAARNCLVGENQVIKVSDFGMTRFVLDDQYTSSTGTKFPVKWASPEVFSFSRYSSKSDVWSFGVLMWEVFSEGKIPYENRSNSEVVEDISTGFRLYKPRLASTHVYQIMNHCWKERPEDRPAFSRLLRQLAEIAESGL
Conditions: at 1 µM

Q: How did the inhibition turn out when `COc1ccc(COc2ccc(Cc3cnc(N)nc3N)cc2OC)cc1` was run?
A: 2.31%

Q: How did the inhibition turn out when `[O-][S+]1CCN(Cc2ccc(-c3ccc4ncnc(Nc5ccc(OCc6ccccc6)c(F)c5)c4c3)o2)CC1` was run?
A: 2.13%

Q: `CC(C)=Cc1cccc2c1/C(=N/Nc1ccc(S(N)(=O)=O)cc1)C(=O)N2` was tested. Which inhibition did it give?
A: 4.66%

Q: For `Nc1ncnc2occ(-c3ccc(NC(=O)Nc4cc(C(F)(F)F)cc(C(F)(F)F)c4)cc3)c12`, which inhibition is on record?
A: 11.2%

Q: `COc1cc(C)c(NC(=O)CN(C)C)cc1Nc1nc(Nc2cccc(F)c2C(N)=O)c2cc[nH]c2n1` was tested. Which inhibition did it give?
A: 1.95%

Q: `COC(=O)Nc1nc2cc(Oc3ccc(NC(=O)Nc4cccc(C(=O)O)c4)cc3)ccc2[nH]1` was tested. Which inhibition did it give?
A: -2.68%

Q: With `CS(=O)(=O)Nc1ccc(N/C=C2\C(=O)Nc3ccccc32)cc1` as the compound, how does the inhibition read?
A: 3.61%

Q: Which inhibition does the source give for `CC(=O)Nc1cccc(C#Cc2cncnc2Nc2ccc(OCc3cccc(F)c3)c(Cl)c2)n1` here?
A: 0.33%

Q: How did the inhibition turn out when `CN(C)c1cc2c(Nc3ccc4nc(Cc5ccccc5)[nH]c4c3)ncnc2cn1` was run?
A: 1.51%

Q: Which inhibition does the source give for `COc1ccc(-c2ccncc2)cc1C(N)=O` here?
A: 2.32%

Q: With `O=C(Nc1n[nH]c2nc(-c3ccco3)c(Br)cc12)C1CC1` as the compound, how does the inhibition read?
A: 23.7%

Q: For `CS(=O)(=O)CCNCc1ccc(-c2ccc3ncnc(Nc4ccc(OCc5cccc(F)c5)c(C(F)(F)F)c4)c3c2)o1`, which inhibition is on record?
A: 0.72%

Q: Which inhibition does the source give for `CCn1c(-c2nonc2N)nc2c(C#CC(C)(C)O)nc(CN3CCCC3)cc21` here?
A: 0.72%

Q: `CCn1c(-c2nonc2N)nc2c(N3CCCC3)nccc21` was tested. Which inhibition did it give?
A: -0.14%

Q: For `CCc1cccc(NC(=O)Nc2ccc(Oc3ccc4nc(NC(=O)OC)[nH]c4c3)cc2)c1`, which inhibition is on record?
A: 1.87%

Q: Which inhibition does the source give for `O=C1Nc2ccc(C(=O)c3ccco3)cc2C1=Cc1cc(Cl)c(O)c(Cl)c1` here?
A: 3.21%

Q: `CS(=O)(=O)CCNCc1nc(-c2ccc3ncnc(Nc4ccc(F)c(Cl)c4)c3c2)cs1` was tested. Which inhibition did it give?
A: 0.89%

Q: Which inhibition does the source give for `Fc1cccc(COc2ccc(Nc3ncnc4cc(-c5ccc[nH]5)sc34)cc2Cl)c1` here?
A: -1.9%

Biological target: Tyrosine-protein kinase JAK1 (Homo sapiens) (UniProt P23458)
Conditions: at 0.1 µM

Sequence of Tyrosine-protein kinase JAK1 (Homo sapiens) (P23458 whole entry): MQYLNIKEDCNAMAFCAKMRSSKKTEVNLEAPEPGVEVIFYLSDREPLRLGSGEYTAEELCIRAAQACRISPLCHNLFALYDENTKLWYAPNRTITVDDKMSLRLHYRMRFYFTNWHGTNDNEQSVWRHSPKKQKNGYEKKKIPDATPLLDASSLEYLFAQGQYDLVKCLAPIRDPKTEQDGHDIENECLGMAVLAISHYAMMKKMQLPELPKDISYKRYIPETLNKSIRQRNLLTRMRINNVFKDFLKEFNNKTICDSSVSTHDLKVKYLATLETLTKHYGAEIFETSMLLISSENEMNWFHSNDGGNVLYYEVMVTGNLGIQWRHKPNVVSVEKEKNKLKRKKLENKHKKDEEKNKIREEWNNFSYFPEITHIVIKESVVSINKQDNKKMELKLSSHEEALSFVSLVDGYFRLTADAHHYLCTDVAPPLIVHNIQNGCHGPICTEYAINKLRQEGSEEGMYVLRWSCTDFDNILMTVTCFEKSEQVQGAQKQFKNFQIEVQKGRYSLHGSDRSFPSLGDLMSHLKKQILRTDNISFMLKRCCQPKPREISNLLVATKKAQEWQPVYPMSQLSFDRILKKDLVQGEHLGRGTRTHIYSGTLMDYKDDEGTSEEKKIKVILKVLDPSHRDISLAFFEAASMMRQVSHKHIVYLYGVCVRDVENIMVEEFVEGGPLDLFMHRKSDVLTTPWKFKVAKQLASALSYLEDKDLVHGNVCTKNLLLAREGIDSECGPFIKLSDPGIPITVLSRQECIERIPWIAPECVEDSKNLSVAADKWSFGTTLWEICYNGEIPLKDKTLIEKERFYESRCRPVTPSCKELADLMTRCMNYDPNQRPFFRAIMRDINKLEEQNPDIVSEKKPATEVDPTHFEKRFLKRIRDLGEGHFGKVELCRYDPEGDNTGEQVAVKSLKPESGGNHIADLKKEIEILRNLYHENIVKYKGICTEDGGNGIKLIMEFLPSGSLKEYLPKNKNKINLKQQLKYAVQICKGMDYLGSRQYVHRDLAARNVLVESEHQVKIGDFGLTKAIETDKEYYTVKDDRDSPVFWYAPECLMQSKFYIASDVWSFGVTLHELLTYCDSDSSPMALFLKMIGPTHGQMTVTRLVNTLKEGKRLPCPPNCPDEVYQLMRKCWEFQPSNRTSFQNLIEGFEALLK

Q: How did the inhibition turn out when `N#Cc1c(NC(=O)c2cccc3ccccc23)sc2c1CCCC2` was run?
A: 3.98%

Q: How did the inhibition turn out when `CCn1c(-c2nonc2N)nc2cncc(C(=O)N3CCNCC3)c21` was run?
A: 4.28%

Q: `CC1=C(C(=O)Nc2ccc3[nH]ncc3c2)C(c2ccc3ccccc3c2)CC(=O)N1` (centres undefined) was tested. Which inhibition did it give?
A: 4.05%

Q: How did the inhibition turn out when `Cc1nnc(-c2ccc(C)c(-c3ccc(C(=O)Nc4cccc(C#N)c4)cc3)c2)o1` was run?
A: 1.77%

Q: How did the inhibition turn out when `Cc1nn(C)c2cc(N(C)c3ccnc(Nc4cccc(S(N)(=O)=O)c4)n3)ccc12` was run?
A: 12.3%

Q: Which inhibition does the source give for `CS(=O)(=O)CCN(CC#N)Cc1ccc(-c2ccc3ncnc(Nc4ccc(OCc5cccc(F)c5)c(Cl)c4)c3c2)o1` here?
A: 0.62%

Q: Which inhibition does the source give for `COc1cc2ncn(-c3cc(OCc4ccccc4Cl)c(C(N)=O)s3)c2cc1OC` here?
A: 0.17%

Q: For `Cc1cccc(-c2n[nH]cc2-c2ccc3ncccc3n2)n1`, which inhibition is on record?
A: -0.09%

Q: How did the inhibition turn out when `CCn1c(-c2nonc2N)nc2ccncc21` was run?
A: 1.34%

Q: `COc1cc2ncn(-c3cc(OCc4ccccc4C(F)(F)F)c(C(N)=O)s3)c2cc1OC` was tested. Which inhibition did it give?
A: 1.72%

Q: For `NCc1ccc(-c2nc(-c3ccc(Cl)c(O)c3)c(-c3ccncc3)[nH]2)cc1`, which inhibition is on record?
A: -0.11%

Q: Which inhibition does the source give for `CCN1CCC(CC(=O)Nc2n[nH]c3nc(-c4cccs4)c(Br)cc23)CC1` here?
A: -7.81%

Q: Which inhibition does the source give for `Nc1nc(-c2ccc3c(c2)C(=Cc2cc(Br)c(O)c(Br)c2)C(=O)N3)cs1` here?
A: 0.76%

Q: For `COc1ccc(-c2nn3ncccc3c2-c2ccnc(Nc3ccc(Cl)c(C(F)(F)F)c3)n2)cc1`, which inhibition is on record?
A: 1.77%

Q: For `COc1ccc(COc2ccc(Cc3cnc(N)nc3N)cc2OC)cc1`, which inhibition is on record?
A: 3.77%

Q: Which inhibition does the source give for `[O-][S+]1CCN(Cc2ccc(-c3ccc4ncnc(Nc5ccc(OCc6ccccc6)c(F)c5)c4c3)o2)CC1` here?
A: 0.52%

Q: How did the inhibition turn out when `CC(C)=Cc1cccc2c1/C(=N/Nc1ccc(S(N)(=O)=O)cc1)C(=O)N2` was run?
A: 2.53%

Q: Which inhibition does the source give for `Nc1ncnc2occ(-c3ccc(NC(=O)Nc4cc(C(F)(F)F)cc(C(F)(F)F)c4)cc3)c12` here?
A: -0.74%

Q: `COc1cc(C)c(NC(=O)CN(C)C)cc1Nc1nc(Nc2cccc(F)c2C(N)=O)c2cc[nH]c2n1` was tested. Which inhibition did it give?
A: 2.55%

Q: With `COC(=O)Nc1nc2cc(Oc3ccc(NC(=O)Nc4cccc(C(=O)O)c4)cc3)ccc2[nH]1` as the compound, how does the inhibition read?
A: 2.43%

Q: How did the inhibition turn out when `CS(=O)(=O)Nc1ccc(N/C=C2\C(=O)Nc3ccccc32)cc1` was run?
A: 0.26%

Q: How did the inhibition turn out when `CC(=O)Nc1cccc(C#Cc2cncnc2Nc2ccc(OCc3cccc(F)c3)c(Cl)c2)n1` was run?
A: 3.25%

Q: Which inhibition does the source give for `CN(C)c1cc2c(Nc3ccc4nc(Cc5ccccc5)[nH]c4c3)ncnc2cn1` here?
A: 5.67%

Q: Which inhibition does the source give for `COc1ccc(-c2ccncc2)cc1C(N)=O` here?
A: 0.28%

Q: With `O=C(Nc1n[nH]c2nc(-c3ccco3)c(Br)cc12)C1CC1` as the compound, how does the inhibition read?
A: 2.41%

Q: With `CS(=O)(=O)CCNCc1ccc(-c2ccc3ncnc(Nc4ccc(OCc5cccc(F)c5)c(C(F)(F)F)c4)c3c2)o1` as the compound, how does the inhibition read?
A: 3.98%

Q: With `CCn1c(-c2nonc2N)nc2c(C#CC(C)(C)O)nc(CN3CCCC3)cc21` as the compound, how does the inhibition read?
A: 1.82%

Q: `CCc1cccc(NC(=O)Nc2ccc(Oc3ccc4nc(NC(=O)OC)[nH]c4c3)cc2)c1` was tested. Which inhibition did it give?
A: 1.39%

Q: Which inhibition does the source give for `O=C1Nc2ccc(C(=O)c3ccco3)cc2C1=Cc1cc(Cl)c(O)c(Cl)c1` here?
A: 5.2%

Q: How did the inhibition turn out when `CS(=O)(=O)CCNCc1nc(-c2ccc3ncnc(Nc4ccc(F)c(Cl)c4)c3c2)cs1` was run?
A: 2.86%

Q: With `Fc1cccc(COc2ccc(Nc3ncnc4cc(-c5ccc[nH]5)sc34)cc2Cl)c1` as the compound, how does the inhibition read?
A: 2.84%
